Reference: the supplement of paper PMC3484114
± gives the standard deviation.

tested on: OVCAR-3-derived ovarian cancer stem-like cells (spheroids); test: cell growth relative to untreated control; higher = more growth (less inhibition); settings: 2.29 µM; 96 h
Procedure, shortened: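 OVCAR-3 spheroid-derived stem-like cells were trypsin-dissociated, seeded at 50,000 cells/mL in stem cell medium in ultra-low attachment 96-well plates and preincubated 24 h. Compounds were then added at 2.29 uM for 96 h at 37°C, 5% CO2, in 4 replicate wells. Viability was read as TOX8 resazurin fluorescence (ex 560/em 590 nm) after 4 h. Percent growth was calculated relative to untreated wells after blank subtraction and Grubbs outlier removal.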

Row | SMILES | cell growth
1 | COc1c2c(c(OC)c3c1c(=O)c1ccccc1n3C)OCO2 | 97.8 ± 12%
2 | CS(=O)(=O)c1nc(N)nc2nc[nH]c12 | 99.3 ± 19%
3 | O=C(Nc1ccccc1-c1nn(C(=S)Nc2ccccc2)c(=S)n(C(=S)Nc2ccccc2)c1=O)C(F)(F)F | 84.8 ± 15%
4 | COc1ccc2cc(CN3CCC(C4CCN(Cc5ccc6cc(OC)ccc6c5)CC4)CC3)ccc2c1 | 110 ± 24%
5 | CC(=O)NCCCCCCNC(C)=O | 119 ± 7.8%
6 | Oc1ccc(/C=N/NC(=S)Nc2cccnc2)nc1 | 145 ± 23%
7 | O=C1c2cccc(NCCCNCCO)c2C(=O)c2cccc(NCCCNCCO)c21 | 57.9 ± 16%
8 | CC(C)CCCCCCCCCCCCC(=O)NCC(=O)N[C@@H]1[C@@H](O)[C@H](O)[C@@H](Nc2ncnc3nc[nH]c23)O[C@H]1[C@@H](O)CO | 13.2 ± 4.3%
9 | O=C1c2ccccc2C(=O)C1C(c1ccc([N+](=O)[O-])cc1)C1C(=O)c2ccccc2C1=O | 83.3 ± 24%
10 | CC(=O)c1sc2[n+](c1C)C(=O)/C(=C\c1ccccc1Cl)S2 | 99.4 ± 17%
11 | COC(=O)C1(C)CCCC2(C)C3CCC4CC3(C=C4CO)CCC12 (centres undefined) | 95.7 ± 14%
12 | Nc1ncnc2c1nnn2[C@@H]1O[C@H](CO)[C@@H](O)[C@H]1O | 23.1 ± 4.4%
13 | Cc1cc(O)c(C(C)C)cc1C1(c2cc(C(C)C)c(O)cc2C)OC(=O)c2ccccc21 | 104 ± 32%
14 | CCN(CC)CCNc1ccc(C)c2sc3ccccc3c(=O)c12 | 77.7 ± 26%
15 | O=C(CC(O)(C(F)(F)F)C(F)(F)Cl)CC(O)(C(F)(F)F)C(F)(F)Cl (centres undefined) | 66.8 ± 21%
16 | CC(=O)C1=C(O)C2(O)C(=O)c3c(c(C)c4ccc(C)c(O)c4c3O)CC2C(N)C1=O (centres undefined) | 118 ± 30%
17 | CCC1=C(C[C@H]2NCCc3cc(OC)c(OC)cc32)C[C@H]2c3cc(OC)c(OC)cc3CCN2C1 | 21.1 ± 7.4%
18 | NC(N)=NCCCS(=O)(=O)Nc1ccc(Nc2c3ccccc3nc3cc([N+](=O)[O-])ccc23)cc1 | 127 ± 32%
19 | CCCCCCCCCCCCCCCCOP(=O)([O-])OCC[N+](C)(C)C | 85.9 ± 16%
20 | COc1ccc(-n2/c(=N/C(=S)N(C)C)ss/c2=N\C(=S)N(C)C)cc1 | 111 ± 15%

Row | SMILES | cell growth
21 | Nc1ncnc2c1nc(Cl)n2[C@@H]1O[C@@H]2COP(=O)(O)O[C@H]2[C@H]1O | 115 ± 43%
22 | CC(=O)N(C)c1ccc(Nc2cc(C)[nH]c3ccc4ncnc4c23)cc1 | 81.9 ± 23%
23 | CC(C)(C)N(Cc1ccc2c(c1)OCO2)C(=O)/C=C\[S+]([O-])c1ccccc1 (centres undefined) | 41.6 ± 10%
24 | CN1C(c2ccccc2)CC(=NO)CC1c1ccccc1 (centres undefined) | 99.7 ± 13%
25 | N#CC(=S)Nc1ccc(F)cc1 | 104 ± 19%
26 | O=C1/C(=C\c2ccc(Cl)c(Cl)c2)CN(C(=O)CCN2CCOCC2)C/C1=C\c1ccc(Cl)c(Cl)c1 | 63.5 ± 9.5%
27 | COC1/C=C/OC2(C)Oc3c(C)c(O)c4c(c3C2=O)C(=O)C=C(NC(=O)/C(C)=C\C=C\C(C)C(OC=O)C(C)C(O)C(C)C(OC(C)=O)C1C)C4=O (centres undefined) | 66.6 ± 67%
28 | CC/C(=C(\c1ccccc1)c1ccc(OCCN(C)C)cc1)c1ccccc1 | 115 ± 14%
29 | CC1(C)CC(Nc2ccc(Nc3ccccc3)cc2)CC(C)(C)N1 | 72.4 ± 10%
30 | CC(=O)Oc1ccc(C(c2ccc(OC(C)=O)cc2)c2ccccn2)cc1 | 20.8 ± 5.2%
31 | COc1cc(/C=C/C(=O)CC(=O)/C=C/c2ccc(O)c(OC)c2)ccc1O | 89 ± 24%
32 | Cc1c(Cl)cccc1NC(=O)c1cccc([N+](=O)[O-])c1O | 106 ± 20%
33 | C=C1C(=O)OC2C1CC1OC2C(C)CCC/C(C)=C\CCC1(C)O (centres undefined) | 115 ± 10%
34 | Cc1cc(N(C)C)ccc1N=Nc1ccc2ncccc2c1 | 83.2 ± 6.3%
35 | O=C(O)c1ccc(Nc2c3ccccc3nc3ccccc23)cc1 | 98 ± 12%
36 | COc1cc(O)c2c(c1)C(=O)c1cc3c(c(O)c1C2=O)C(OC1OC(C)C(O)C(O)C1OC)C(OC)C(C)(O)C3=O (centres undefined) | 17.1 ± 7.5%
37 | O=c1[nH]c2ccc(O)cc2o1 | 80.8 ± 13%
38 | N#CC(=S)Nc1ccc(Cl)c(Cl)c1 | 90.6 ± 12%
39 | [N-]=[N+]=NC1=NNC2(C(=O)N1)c1ccccc1-c1ccccc12 | 99.3 ± 38%
